Compound activity: PubChem BioAssay, National Center for Advancing Translational Sciences (NCATS)
Shown are actives, neighbours in structure and some others; about 14% of the full set was active somewhere.
Pf growth 48h: Primary qHTS for delayed death inhibitors of the malarial parasite plastid, 48 hour incubation; Potency, µM (titrated, usually from 28.7 µM), for the others: at the highest dose activity change, negative = inhibition, usual class: inhibitors; P. falciparum luciferase growth in erythrocytes, 48 h; 310,000 compounds, 5.9% hits; also: potency is read from the fitted curve at half-maximal effect
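Parasite viability was followed by luminescence of a genomically integrated firefly luciferase. Cultures held 0.1% parasitemia at 2% hematocrit (final), incubated under 5% CO2 at 37 C.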
HCMV antiviral: qHTS Assay for inhibitors of the human cytomegalovirus (HCMV); HFF cells, HCMV-luciferase reporter, 72 h; hits give low values; activity change, negative = inhibition, % at 57.5 µM; 410,000 compounds, 4.5% hits; AID 1259415, 2018; in the data active = activity change below about -60%; inconclusive = no clear call, values can overlap the other calls; inactive = above about -39%
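Two compound doses tested in HFFs infected with HCMV-luciferase, MOI 1 PFU/cell, 72 h at 37C. Lysate luminescence read with OneGlo; data normalized against buffer-only and 10uM Salinomycin inhibitor controls.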
Marburg entry inh: qHTS for inhibitors of binding or entry into cells for Marburg Virus | Marburg virus pseudotyped entry inhibition, cell reporter | Potency, µM (series often up to 37.8 µM), for inactives: at the top dose activity change, negative = inhibition, most hits filed as inhibitors | 300,000 compounds, 1.8% hits; calls by dose curve; tested in HEK293 cells; also: potency is read from the fitted curve at half-maximal effect
LASV entry inh: qHTS for Inhibitors of binding or entry into cells for Lassa Virus. Lassa virus pseudotype entry inhibition, cell reporter. Potency, µM (top dose mostly 37.9 µM), for the others: at the top dose activity change, negative = inhibition, hits mostly inhibitors. 300,000 compounds, 1.2% hits. AID 540256, 2011; calls by dose curve; tested in HEK293 cells; also: potency is read from the fitted curve at half-maximal effect; nearly all actives have a fitted effect of over 50% in size
HCV inh: qHTS Assay for Inhibitors of Hepatitis C Virus (HCV) | Potency, µM (doses to about 41.8 µM), without a hit: at the highest dose activity change, negative = inhibition, most hits filed as inhibitors | AID 651820, 2012 | 340,000 compounds, 3.4% hits | Huh7.5.1 HCVcc-Cre infection, luciferase reporter, 44 h; also: potency is read from the fitted curve at half-maximal effect
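Antiviral activity was scored by luciferase reporter output from cells infected with HCVcc-Cre (~0.5 moi) in presence of compound, 44 h infection period, cells seeded 1,000/well 4 h prior.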
Pf growth 96h: Primary qHTS for delayed death inhibitors of the malarial parasite plastid, 96 hour incubation; Potency, µM (doses to about 28.7 µM), without a hit: at the highest dose activity change, negative = inhibition, hits mostly inhibitors; 320,000 compounds, 6.9% hits; P. falciparum luciferase reporter growth, 96 h; AID 504834, 2011; also: potency is read from the fitted curve at half-maximal effect
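Erythrocytes infected with luciferase-expressing P. falciparum were dispensed at 2% hematocrit and 0.05% parasitemia (final), then incubated with compounds 96 hours at 37 C in 5% CO2. Luminescence after detection reagent addition reported growth.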
* hit, by the source's call; u = inconclusive; x = not tested or not shown; [ ] = dose if it differs, or a comment. Unless noted, calls follow the shape of the dose curve; as a rule, active = well fitted inhibition curve with a large enough effect; inconclusive = small, poorly fitted or top-dose-only effect, or another doubt; inactive = no such curve, though single readings can be large or run the other way. % is scaled to controls: 0 for no effect and ±100 for the full control effect.

SMILES	Pf growth 48h	HCMV antiviral	Marburg entry inh	LASV entry inh	HCV inh	Pf growth 96h
COc1ccc(C=C2SC(=S)NC2=O)cc1	x	26.2	u	-1.0%	-1.3%	x
COc1cccc(C2C3=C(N=c4s/c(=C\c5ccc(OCC(=O)O)cc5)c(=O)n42)c2ccccc2CC3)c1 (stereo not drawn)	u	x	x	x	-11.4%	u
O=C(CCc1nnc(Cc2ccc(-c3ccccc3)cc2)o1)N1CCCC1	u	-39.4	u	u	u	9.28µM*
COc1ccc(N2CCN(CCCNC(=O)C(=O)c3c(C)n(C)c4ccccc34)CC2)cc1	u	u	x	x	u	14.7µM*
COc1cccc(CNCCc2c[nH]c3ccccc23)c1OCc1ccccc1	u	u	u	u	10µM*	34.3%
Cc1ccc(S(=O)(=O)CCC(=O)Nc2nc(-c3ccncc3)cs2)cc1	u	-10.0	x	x	14.0%	26.9%
CCOc1ccc(C(=O)Nc2ccc3oc(-c4ccc(C)cc4C)nc3c2)cc1Br	x	9.3	x	24.7%[46.1 µM]	x	x
C#CCOCCOCCOCCNc1nc(N2CCOCC2)nc(N2CCN(C(=O)[C@H](CCC(=O)O)n3cc(C(N)Cc4ccc(O)cc4)nn3)CC2)n1 (stereo partly drawn)	3.4%	x	x	x	6.6%	17.3%
Cc1ccc(CN2CCC(C(=O)Nc3cccc(-c4cccc(F)c4)c3)CC2)o1	27.5%	11.4	x	x	u	4.65µM*
CCCCOc1ccc(CNn2c(C)nc3ccccc3c2=O)cc1	25.3%	u	u	-1.5%	10µM*	0.0%
Cc1ccc2c(CN3CC=C(c4ccccc4)CC3)cc(=O)oc2c1C	5.22µM*	48.7	-25.5%	2.5%	3.5%	3.29µM*
Cc1cc(C)c(OCC(=O)Nc2nc(-c3ccccn3)cs2)c(C)c1	8.28µM*	5.3	u	u	3.98µM*	u
COc1ccc(-c2n[nH]c(C)c2-c2cnn(-c3ccccc3)c2)c(O)c1C	-0.8%	-77.4*	-27.3%	-15.9%	11.2µM*	u
Cc1nnc(Cl)c2nn(-c3ccccc3)c(C)c12	0.329µM*	-17.8	3.9%	8.3%	-5.0%	0.586µM*
C#CCOCCOCCOCCNc1nc(N2CCN(C(=O)[C@H]([C@@H](C)CC)n3cc([C@@H](N)CO)nn3)CC2)nc(N2CCN(C(=O)[C@H](Cc3cc4ccccc4[nH]3)n3cc([C@@H](N)Cc4ccc(O)cc4)nn3)CC2)n1	-99.9%	x	x	x	x	2.94µM*
CCN(CC)CCn1c(N)nc2ccccc21	-9.1%	u	u	4.1%	-22.0%	-26.8%
Cc1cc(C(=O)N/N=C\c2cc(C(C)(C)C)ccc2O)n[nH]1	11.7µM*	x	x	x	u	2.5%
Cc1[nH][nH]c(=O)c1C(c1ccc(-c2ccc(C(=O)O)cc2)o1)c1c(C)[nH][nH]c1=O	u	-61.8*	-20.5%[46.1 µM]	15.2%	9.4%	-15.1%
Cc1ccc2c(CN3CCN(Cc4ccc5c(c4)OCO5)CC3)cc(=O)oc2c1C	-5.5%	36.6	-21.7%	-26.4%	u	-11.8%
CCOC(=O)c1c(NC(=O)CN2CCN(C(=O)c3ccco3)CC2)sc2c1CCCC2	3.7µM*	-8.5	9.4%	-1.4%	u	115.2%
COc1cc(C(=O)OCc2cc(=O)c(O)co2)ccc1OC(F)F	-7.4%	-28.3	u	14.4%[46.1 µM]	1.2%	-28.2%
COC(=O)COc1ccc(C2C(C(=O)OC)=C(C)NC3=C2C(=O)c2ccccc23)cc1OC (stereo not drawn)	x	-107.8*	9.6%[46.1 µM]	-0.7%[46.1 µM]	x	x
Cc1onc(-c2ccccc2)c1C(=O)Nc1ccc(S(=O)(=O)N2CCOCC2)cc1	-11.7%	4.9	-8.4%[46.1 µM]	u	u	196.1%
Fc1ccccc1CN1CCCN(C(=S)Nc2cccc(Cl)c2)C1	9.28µM*	-3.2	u	18.8%[46.1 µM]	u	-29.2%
Cc1ccc(C)c(OCCC(=O)N(C)CC(=O)Nc2c(C)cccc2C)c1	u	68.4	x	x	-3.8%	19.4%
SMILES	Pf growth 48h	HCMV antiviral	Marburg entry inh	LASV entry inh	HCV inh	Pf growth 96h
CCOC(=O)Cc1csc(NC(=O)CSc2ncnc3c2cnn3-c2ccc(OC)cc2)n1	9.28µM*	-1.8	u	2µM*	u	u
O=C(Nc1ccccc1C(F)(F)F)c1ncoc1-c1ccco1	x	-16.4	x	17.4%[46.1 µM]	x	x
CCCCNC(=O)C1(C)CCC(=O)N1C1CC1 (stereo not drawn)	x	-7.3	x	x	x	x
COc1ccc2c(CNCc3ccccc3OC)c(C(=O)O)n(Cc3ccc(F)cc3Cl)c2c1	x	7.4	x	15.9%[46.1 µM]	x	x
COc1ccc(Cl)cc1NC(=O)CSc1nc(NS(=O)(=O)c2ccccc2)cc(=O)[nH]1	0.0%	u	4.8%[46.1 µM]	7.8%	u	8.28µM*
Cc1ccc(-n2nnc3c(=O)n(CC(=O)N4CCC(C)CC4)cnc32)cc1	23.1%	-24.6	3.1%	-4.0%	-21.9%	4.15µM*
Oc1ccc2ccc3[nH]cnc3c2c1	u	-38.0	x	x	-10.0%	39.8%
Cc1ccc(-n2ncc(C(=O)NCCN3CCc4ccccc4C3)c2C2CCN(C(=O)OC(C)(C)C)CC2)c(C)c1	x	11.6	x	-15.4%[46.1 µM]	x	x
O=C(Nc1ccc(-c2cn3ccsc3n2)cc1)C1CC1	-3.0%	47.2	-4.4%	u	-20.8%	9.28µM*
CCOC(=O)c1ccc(N2C(=O)c3n[nH]c(C)c3C2c2ccc(OCC)cc2)cc1 (stereo not drawn)	x	-75.7*	u	u	x	x
Cc1cc(SCC(=O)N/N=C/c2ccccc2C(=O)O)c(C)cc1Br	10.1%	-18.3	1.4%[46.1 µM]	-8.7%[46.1 µM]	-12.3%	40.9%
Cn1c(=O)c(=O)n(C)c2cc(S(=O)(=O)N3CCN(c4ccccc4)CC3)ccc21	x	-36.1	1.8%[46.1 µM]	13.9%[46.1 µM]	x	x
CC(C)(C)C(=O)Cn1c(NCCCO)nc2ccccc21	11.4%	6.0	4.5%	2.9%	3.2%	11.7µM*
CC1=C(C(=O)Nc2ccccc2)C(c2ccccn2)n2nc(SCc3ccccc3)nc2N1 (stereo not drawn)	x	-10.9	u	u	x	x
CCCCCCCCCC(=O)NC(CN1CCOCC1)[C@H](O)c1ccccc1 (stereo partly drawn)	x	x	15.8µM*	u	x	x
O=c1n(CC2CO2)c(=O)n(CC2CO2)c(=O)n1CC1CO1 (stereo not drawn)	9.53µM*	-62.0*	0.447µM*	u	u	6.01µM*
